Source: PubChem BioAssay
Rows were chosen to be rich in hits. Some 1% of all compounds tested hit in one or more screens of this group.
RN4220 kill: kills Staphylococcus aureus RN4220; S. aureus RN4220 growth, OD600, 16 h; inhibition, % (no concentration beside the values); 0.33% of 330,000 active; AID 1259311; in the data active = inhibition above about 85%;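 also: plate controls were untreated cells for no effect and reference antibiotic for full effect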
SSB-PriA inh: K. pneumoniae PriA-SSBct interaction inhibition | AlphaScreen SSBct-PriA binding, biotinylated peptide | inhibition, % at 33 µM | 0.6% of 430,000 active | AID 1272365; in the data active = inhibition mostly above about 37%, no sharp cut-off; inactive = mostly below about 20%;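 also: plate controls were negative control peptide for no effect and reference peptide for full effect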
ugtP null kill: compounds lethal to S. aureus RN4220 ugtP deletion mutant; 0.54% of 330,000 active; OD600 growth, 16 h; growth inhibition, % (concentration not given with the values); in the data active = growth inhibition above about 68%;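 also: plate controls were untreated wells for no effect and antibiotic for full effect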
Numbers without * were called inactive; / = no result given.

SMILES | RN4220 kill | SSB-PriA inh | ugtP null kill
CCCN1CCCc2cc(CCNC(=O)C(=O)Nc3ccc(OC)c(OC)c3)ccc21 | / | 44 | /
CC(C)c1c(C(=O)NCCO)nnn1-c1ccc(Br)cc1 | / | -4 | /
CN(C[C@H]1CCCO1)S(=O)(=O)c1ccc(C(=O)Nc2nnc(-c3ccc(F)cc3)o2)cc1 | / | -13 | /
COC(=O)CC(C(=O)OC)N1CCN(c2ccc(F)cc2)CC1 (stereo not drawn) | / | -3 | /
COc1ccc(O)c(C=Nn2c(-c3ccco3)csc2=Nc2cccnc2)c1 | 5 | 94 | 3
CCOc1ccc(C(=O)NC2CCC(Oc3ncccn3)CC2)cn1 (stereo not drawn) | / | -5 | /
Oc1ccc(N=Nc2ccccc2C(F)(F)F)c2cccnc12 | 96* | -9 | 99*
Cc1ccc(C)c(OCC(=O)Nc2cccc(S(=O)(=O)NC3=NCCCCC3)c2)c1 | 2 | 49* | 4
O=C(CSC1CCCC1)NCC1CCN(c2ccccn2)CC1 | / | 0 | /
O=c1/c(=C/c2ccc(F)cc2F)sc2nc3ccccc3n12 | / | 40* | /
O=C(Nc1ccccc1C(=O)NCCCn1ccnc1)c1ccccc1 | 0 | 4 | 3
COc1cccc(/C=C/C(=O)c2c(O)cc(C)oc2=O)c1O | 8 | -8 | 1
CCc1nnc(NC(=O)c2ccccn2)s1 | / | 104* | /
O=C(NCc1cccnc1-c1ccsc1)C1c2ccccc2Oc2ccccc21 | / | -9 | /
O=C(Nc1ccc(Cl)cc1)Nc1ccccc1Sc1ncc([N+](=O)[O-])s1 | / | 3 | /
CCCNS(=O)(=O)c1ccc(NC(=O)Cc2cccs2)cc1 | 3 | -12 | 4
CC1CCN(C(=O)Cn2nc(C3CC3)c3cnn(-c4cccc(Cl)c4)c3c2=O)CC1 | / | -3 | /
CC(=O)Nc1ccc(S(=O)(=O)N2CCCC2C(=O)Nc2ccc3c(c2)OCCO3)cc1 (stereo not drawn) | -2 | -8 | -1
Oc1cc2c(cc1CN1CCc3ccccc3C1)OCO2 | 2 | 8 | 7
O=C(Nc1ccccc1[N+](=O)[O-])C(=O)N1CCN(c2ccccc2F)CC1 | / | 36* | /
O=C(CSC1CCCC1)N1CC(S(=O)(=O)c2ccc(F)cc2)C1 | / | -1 | /
C#CCOCCOCCOCCNc1nc(N2CCN(C(=O)C(Cc3cc4ccccc4[nH]3)n3cc(C(N)Cc4ccc(O)cc4)nn3)CC2)nc(N2CCN(C(=O)C(Cc3cc4ccccc4[nH]3)n3cc(C(N)Cc4ccc(O)cc4)nn3)CC2)n1 (stereo not drawn) | / | 39* | /
COc1cccc(C(=O)NC(=S)Nc2ccc(N3CCCC3)cc2)c1 | 3 | 80 | 87*
Nc1nn2c(-c3ccccc3)cc(=O)[nH]c2c1N=Nc1ccc(Br)cc1 | 100* | -2 | 100*
N#CC(=NNc1ccc(Cl)cc1)C(=O)c1ccsc1 | 100* | -7 | 99*
SMILES | RN4220 kill | SSB-PriA inh | ugtP null kill
O=C(Nc1nc(-c2ccccc2)cs1)c1cccs1 | 29 | -10 | 20
O=C(COc1ccc(Br)cc1)NC(=S)Nc1ccccc1N1CCOCC1 | -6 | -2 | -4
O=C(CSCc1ccccc1)NCCn1ccnc1-c1ccccn1 | / | 19 | /
CC(=O)n1cc(N(C(=O)CCl)c2ccccc2)c2ccccc21 | 37 | -25 | 41
CC1=CC(=O)C=C/C1=C(\c1ccc(O)cc1C)c1ccccc1S(=O)(=O)O | / | -14 | /
c1cc2c(cc1C1CCCCC1)c1c3n2CCCNC3CCC1 (stereo not drawn) | 89* | 45 | 87*
CN(CC(=O)Nc1cnc2ccnn2c1)S(C)(=O)=O | / | -22 | /
COc1ccccc1N=Nc1ccc(O)c2ncccc12 | 5 | 2 | -18
OCc1ccc(O)c2ncccc12 | -19 | 80* | -4
O=C(COC(=O)c1ccc(C2Nc3ccccc3S(=O)(=O)N2)cc1)Nc1cc(F)ccc1F (stereo not drawn) | / | 0 | /
CC(=O)N1CCN(c2ccc(NCc3ccc4c(c3)OCO4)cc2)CC1 | 4 | 28 | -4
CCOc1ccc(N)c(SSc2cc(OCC)ccc2N)c1 | 2 | -5 | 38
Cc1ccnc(Nc2ccc(NCCNC(=O)c3ccc(Br)o3)nn2)c1 | / | 62* | /
Cc1ccc(C(=O)Nc2ncc([N+](=O)[O-])s2)cc1 | 93* | -1 | 92*
Cc1ccc(C(=O)CC(=O)c2ccccc2)cc1 | 2 | -125 | 10
COc1ccc(C)cc1NC(=O)CSc1nnc(-c2ccccn2)n1Cc1ccco1 | 7 | -3 | -1
COCCN1CCCc2ccc(NS(=O)(=O)c3cccc(C)c3)cc21 | / | 4 | /
CCOc1ccc(NS(=O)(=O)c2cc(NC(=O)c3ccc(C)cc3)ccc2Cl)cc1 | 2 | -7 | 85*
O=[N+]([O-])c1ccc(O)c(C=Nc2ccc3c(c2)OCCO3)c1 | 92* | -6 | 74
COc1ccc(C2=Nc3nc(-c4ccccc4)cn3C(c3ccc(OC)cc3)C2)cc1 (stereo not drawn) | -8 | 1 | 85*
O=C(Nc1ccc(Cl)c(Cl)c1)c1cccc(S(=O)(=O)NCc2cccnc2)c1 | 100* | -13 | 90
O=C(Nc1nc(-c2ccccn2)cs1)c1ccc(Cl)s1 | 51 | 32 | 58
c1ccc(-c2nc(N3CCOCC3)c3ccccc3n2)nc1 | 2 | 62* | 4
N#Cc1ccccc1NC(=O)C(=O)NCCc1c[nH]c2ccccc12 | / | -17 | /
CCCC1CCc2c(c3ccccc3[nH]c2=O)O1 (stereo not drawn) | 10 | -3 | -3
SMILES | RN4220 kill | SSB-PriA inh | ugtP null kill
Cc1noc(-c2cccn3c(CNC(=O)CSC4CCCC4)nnc23)n1 | / | -14 | /
CCN(CC)Cc1cc(Nc2c3ccccc3nc3c4ccccc4n(C)c23)cc(CN(CC)CC)c1O | / | 51* | /
CCN1CCN(C(=S)NC(=O)c2cccs2)CC1 | 5 | -12 | 3
NC(=S)NN=C(c1ccccc1)c1ccccc1 | -1 | 11 | 2
CCOC(=O)C1CN(c2cc3c(cc2F)c(=O)c(C(=O)O)cn3CC)OC1C(=O)OCC (stereo not drawn) | 9 | -6 | 17
COc1ccccc1-c1ccc(=O)n(CC(=O)N2CCN(c3ccc(-c4ccccn4)nn3)CC2)n1 | / | 104* | /
COc1ccc(-c2nc(-c3ccc(NC(=O)c4ccncc4)cc3)no2)cc1OC | 4 | -4 | 8
Cc1cc(NS(=O)(=O)c2ccc(NC(=O)c3ncc(-c4ccccc4)o3)cc2)nc(C)n1 | / | 0 | /
Cc1c(N)c(C(C)(C)C)cc(C(C)(C)C)c1[N+](=O)[O-] | 5 | -11 | 95*
FCCCOc1ccc(-c2nccc(-c3ccccn3)n2)cc1 | 6 | -5 | 2
